PubChem BioAssay (NCATS)
Inconclusive results are not listed. Unmarked numbers belong to inactive results. Calls come from the whole dose curve; as a rule, active = well fitted inhibition curve with a large enough effect; inconclusive = small, poorly fitted or top-dose-only effect; inactive = flat fitted curve, though single readings scatter. Residues, ends and D or L forms follow the SMILES beside them. *: point of attachment. Cbz = O=C(OCc1ccccc1)*

Assay: qHTS of Trypanosoma Brucei Inhibitors: LOPAC Validation (AID 624147); note: 0% is about no effect
Conditions: purified enzyme assay, luminescence, 45 min; series mostly up to 57.5 µM; activity change, negative = inhibition: at the top concentration
Summary of the method: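 TbPYK + substrate in 50 mM TEA pH 7.2, 100 mM KCl, 10 mM MgCl2, 0.05% BSA, 0.01% Tween-20; cpd pinned; ADP 130 uM final; 45 min RT; Kinase-Glo Plus 10 min; luminescence endpoint.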

Row | SMILES | activity change, negative = inhibition
1 | Cc1cccc(C2CN(C)CCc3c2cc(O)c(O)c3Cl)c1 (stereo not given) | -13.2%
2 | O=c1[nH]c(=O)c2nc3ccccc3nc2[nH]1 | -6.73%
3 | NCCC1CCCC(CCN)N1 (stereo not given) | 6.62%
4 | O=C(O)/C(=C/c1c(C(=O)O)[nH]c2cc(Cl)cc(Cl)c12)c1ccccc1 | -5.2%
5 | COc1ccc(CCN(C)CCc2ccc(OC)c(OC)c2)cc1OC | -5.95%
6 | NC1CONC1=O (stereo not given) | -4.05%
7 | CC(C)[C@H](NC(=O)OCc1ccccc1)C(=O)N[C@H](C=O)Cc1ccccc1 (Cbz-Val-Phe-aldehyde) | -7.99%
8 | CCn1c(=O)[nH]c2cc(Cl)c(Cl)cc21 | 0.735%
9 | O=C1Cc2c([nH]c3ccc(Br)cc23)-c2ccccc2N1 | -12.3%
10 | COc1cc(/C=C(\C#N)C(=O)c2ccc(O)c(O)c2)cc(I)c1O | -25%
11 | CCN1C(=O)C=CC1=O | 6.91%
12 | NC(C(=O)N[C@@H]1C(=O)N2C(C(=O)O)=C(Cl)CS[C@H]12)c1ccccc1 (stereo not given in full) | -9.07%
13 | O=c1ccn([C@@H]2O[C@H](COP(=O)(O)OP(=O)(O)O)[C@@H](O)[C@H]2O)c(=O)[nH]1 | -10.4%
14 | NCCCNCCCCNCCCN | -14.4%
15 | C=CCN1CCc2c(cc(O)c(O)c2Cl)C(c2ccccc2)C1 (stereo not given) | 5.44%
16 | CCCc1c(-c2ccc(O)cc2)nn(-c2ccc(O)cc2)c1-c1ccc(O)cc1 | -2.17%
17 | NCC(O)c1ccc(O)c(O)c1 (stereo not given) | -9.59%
18 | CCCCC[C@H](CC(=O)NO)C(=O)N[C@H](C(=O)N1CCC[C@H]1CO)C(C)C | 6.91%
19 | O=C(O)C1CCCNC1 (stereo not given) | 1.06%
20 | C=CCN1CCc2c(cc(O)c(O)c2Br)[C@@H](c2ccccc2)C1 | -5.39%
